Assay in all cases: NCI-60 one-dose screen, 48 h (100 = growth as untreated, 0 = no growth, -100 = all killed)
One assay has as its system HCT-15 colon. Conditions: 10 µM unless noted.
The test system of the next assay is HT29 colon. The note with it: 10 µM unless noted.
In a further assay the test system is SNB-75 CNS. The note with it: 10 µM unless noted.
In the next assay the test system is SNB-19 CNS. Conditions: 10 µM unless noted.
Another assay relates to U251 CNS. Conditions: 10 µM unless noted.
The test system of the next assay is PC-3 prostate. Conditions: 10 µM unless noted.
A further assay has as its system SK-MEL-5 melanoma. Conditions: 10 µM unless noted.
The subject of the next assay is UACC-62 melanoma. The note with it: 10 µM unless noted.
Another assay deals with LOX IMVI melanoma. Conditions: 10 µM unless noted.
The test system of the next assay is SK-MEL-2 melanoma. The note with it: 10 µM unless noted.
The subject of the next assay is EKVX NSCLC. The note with it: 10 µM unless noted.
The subject of another assay is SN12C renal. The note with it: 10 µM unless noted.
The next assay has as its system UO-31 renal. The note with it: 10 µM unless noted.
The subject of another assay is TK-10 renal. Conditions: 10 µM unless noted.
In the next assay the test system is ACHN renal. Conditions: 10 µM unless noted.
A further assay deals with A498 renal. The note with it: 10 µM unless noted.
The test system of a further assay is CCRF-CEM leukemia. Conditions: 10 µM unless noted.
In a further assay the test system is MOLT-4 leukemia. Conditions: 10 µM unless noted.
A further assay concerns CAKI-1 renal. Conditions: 10 µM.
The next assay relates to SK-MEL-28 melanoma. Conditions: 10 µM unless noted.

SMILES strings stand for the structures. This is part of a sample that, as a whole, favours compounds with a hit. Of some 83,000 tested, about 20% had one in any assay.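 Percent growth is the endpoint: 0 to 100 indicates growth inhibition (40 means 60% inhibition), 0 means no net growth, and negative values indicate cell death.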 Unmarked numbers belong to inactive results. Active and inactive are the calls of the source. The calls were made as follows: active = growth percent below 10; inactive = the rest.

In the case of `CC(=O)NC(C)(C)C(=O)N[C@@H](C)C(=O)NC(C)(C)C(=O)N[C@@H](C)C(=O)NC(C)(C)C(=O)N[C@@H](C)C(=O)N[C@@H](CCC(N)=O)C(=O)NC(C)(C)C(=O)N[C@H](C(=O)NC(C)(C)C(=O)NCC(=O)N[C@@H](CC(C)C)C(=O)NC(C)(C)C(=O)N1CCC[C@H]1C(=O)N[C@H](C(=O)NC(C)(C)C(=O)NC(C)(C)C(=O)N[C@@H](CCC(N)=O)C(=O)N[C@@H](CCC(N)=O)C(=O)N[C@H](CO)CC1CCCCC1)C(C)C)C(C)C`, the growth in the assay on HCT-15 colon was 79.2% [5 µM]; in the assay on HT29 colon, 14.1% [5 µM]; with SNB-75 CNS, 19.7% [5 µM]; with SNB-19 CNS, 43.8% [5 µM]; with U251 CNS, 38.5% [5 µM]; in the assay on PC-3 prostate it was 29.8% [5 µM]. Further, the growth in the assay with SK-MEL-5 melanoma is -33.6% [5 µM] (active); in the assay with UACC-62 melanoma it was 2.45% [5 µM] (active); in the assay with LOX IMVI melanoma, 27.1% [5 µM]; in the assay with SK-MEL-2 melanoma, 5.52% [5 µM] (active); with EKVX NSCLC, 52% [5 µM]; in the assay with SN12C renal, 21.2% [5 µM]. Further, the growth with UO-31 renal was 53.1% [5 µM]; in the assay on TK-10 renal it was 38.8% [5 µM]; in the assay with ACHN renal, 72.2% [5 µM]; in the assay on A498 renal, 52.3% [5 µM]; with CCRF-CEM leukemia, 55.6% [5 µM]; with MOLT-4 leukemia it was 55.1% [5 µM].

On to `N#Cc1c(NC(=O)c2ccc(F)c(Cl)c2)sc2c1CCC(=O)C2`, for which the growth in the assay on HCT-15 colon was -38.6% (active); in the assay with HT29 colon, 8.89% (active); with SNB-75 CNS, -0.913% (active); in the assay with SNB-19 CNS, 15.1%; with U251 CNS, 11.6%; in the assay with PC-3 prostate it was -19.8% (active). The growth is -75.6% (active) in the assay on SK-MEL-5 melanoma; -69.7% (active) with UACC-62 melanoma; -16.1% (active) with LOX IMVI melanoma; 18.3% in the assay with SK-MEL-2 melanoma; 13.1% in the assay on EKVX NSCLC; -99% (active) with UO-31 renal. Also, the growth in the assay with TK-10 renal is 15.3%; in the assay on ACHN renal, -98.8% (active); in the assay on CAKI-1 renal, -67% (active); with CCRF-CEM leukemia, 8.21% (active); with MOLT-4 leukemia, 3.13% (active).

`Cc1nc(-c2cc3ccccc3c(N3CCN(C)CC3)n2)cs1`: the growth with HCT-15 colon is 92.1%; with HT29 colon it was 96.4%; with SNB-75 CNS, 76.2%; in the assay with SNB-19 CNS it was 90.1%; in the assay on U251 CNS, 96.4%; in the assay with PC-3 prostate, 86.8%. In addition, the growth is 95.4% in the assay on SK-MEL-5 melanoma; 90.8% in the assay with UACC-62 melanoma; 84.7% in the assay with LOX IMVI melanoma; 96.3% in the assay on EKVX NSCLC; 90% with SN12C renal; 67% in the assay with UO-31 renal. For the same compound, the growth was 98.2% with TK-10 renal; 94% in the assay with ACHN renal; 72.1% in the assay on CAKI-1 renal; 103% in the assay with CCRF-CEM leukemia; 98% in the assay on MOLT-4 leukemia.

Take `C(=C(\C1=NCCN1)n1cnc2ccccc21)/c1ccc2ccccc2c1`: the growth was 61.1% with HCT-15 colon; 91.7% in the assay with HT29 colon; 72.9% in the assay with SNB-75 CNS; 81.3% in the assay with SNB-19 CNS; 87.3% in the assay with U251 CNS; 33.5% in the assay with PC-3 prostate. Besides, the growth is 63% with SK-MEL-5 melanoma; 77.2% in the assay on UACC-62 melanoma; 71.5% with LOX IMVI melanoma; 73.2% in the assay on EKVX NSCLC; 73.3% in the assay with SN12C renal; 68% in the assay on UO-31 renal. For the same compound, the growth with TK-10 renal was 77.8%; with ACHN renal it was 72.9%; in the assay with CAKI-1 renal it was 53.3%; in the assay with CCRF-CEM leukemia it was 63.5%; in the assay on MOLT-4 leukemia it was 67%.

As to `Cn1c(SC(C(=O)Nc2ccc(F)cc2)c2ccccc2)nc2ccccc2c1=O` (stereo not drawn), the growth in the assay with HCT-15 colon was 102%; with HT29 colon it was 107%; in the assay on SNB-75 CNS it was 91.3%; with SNB-19 CNS, 98.9%; in the assay on U251 CNS, 103%; with PC-3 prostate it was 95.8%. The growth with SK-MEL-5 melanoma was 104%; in the assay with UACC-62 melanoma it was 95.2%; with SK-MEL-28 melanoma it was 114%; with SK-MEL-2 melanoma, 104%; in the assay with EKVX NSCLC, 100%; in the assay on SN12C renal it was 99.1%. Besides, the growth in the assay with UO-31 renal was 88.1%; with TK-10 renal, 99.1%; with ACHN renal it was 109%; with CAKI-1 renal, 99.3%; in the assay with A498 renal, 98.8%; with CCRF-CEM leukemia it was 102%. Moreover, the growth in the assay with MOLT-4 leukemia was 101%.

As to `COc1ccc(-c2ccc3c4c(cccc24)C(=O)N(N2C(=O)c4cccc5cccc(c45)C2=O)C3=O)cc1`, the growth with HCT-15 colon was 99.1%; with HT29 colon, 99.1%; with SNB-75 CNS, 73.4%; in the assay on SNB-19 CNS it was 96.3%; in the assay on U251 CNS, 104%; with PC-3 prostate, 87.7%. The growth is 99.6% in the assay with SK-MEL-5 melanoma; 96.8% in the assay with UACC-62 melanoma; 106% in the assay with SK-MEL-28 melanoma; 111% in the assay on SK-MEL-2 melanoma; 89.4% with EKVX NSCLC; 105% in the assay on SN12C renal. Besides, the growth is 68.6% in the assay on UO-31 renal; 134% with TK-10 renal; 96.3% in the assay with ACHN renal; 75.2% in the assay with CAKI-1 renal; 100% with A498 renal; 96.8% in the assay with CCRF-CEM leukemia. In addition, the growth in the assay on MOLT-4 leukemia is 101%.

With `C#C[C@]1(O)CC[C@H]2[C@@H]3CC=C4c5sc(Nc6nc(C)cc(OC)n6)nc5CC[C@]4(C)[C@H]3CC[C@@]21C`, the growth in the assay on HCT-15 colon was 35.3%; in the assay with HT29 colon, 60.8%; in the assay on SNB-75 CNS it was -10.8% (active); with SNB-19 CNS it was 55%; in the assay on U251 CNS, 34.2%; with PC-3 prostate, 27.5%. Further, the growth in the assay on SK-MEL-5 melanoma was 17.9%; in the assay with UACC-62 melanoma, 0.98% (active); with SK-MEL-28 melanoma it was 21.1%; in the assay with SK-MEL-2 melanoma it was 58.2%; with EKVX NSCLC, 41.8%; in the assay with SN12C renal, 73%. For the same compound, the growth in the assay on UO-31 renal was -1.87% (active); in the assay with TK-10 renal, 121%; in the assay with ACHN renal, 49.2%; in the assay on CAKI-1 renal it was 19.2%; in the assay with A498 renal, 18.7%; with CCRF-CEM leukemia, 12.7%. Further, the growth in the assay with MOLT-4 leukemia was 7.93% (active).

On to `C=CCn1c(SCC(=O)Nc2cccc(C(=O)/C=C/c3ccc(Br)cc3)c2)nc2ccccc2c1=O`, for which the growth is 76.3% in the assay on HCT-15 colon; 83.9% in the assay with HT29 colon; 61.8% in the assay with SNB-75 CNS; 76.8% in the assay with SNB-19 CNS; 74.6% with U251 CNS; 79.4% in the assay with PC-3 prostate. Besides, the growth with SK-MEL-5 melanoma was 98.4%; in the assay with UACC-62 melanoma, 73.4%; in the assay with LOX IMVI melanoma, 74.8%; with EKVX NSCLC, 106%; in the assay on SN12C renal, 88.8%; with UO-31 renal it was 71.2%. The growth in the assay on TK-10 renal is 102%; with ACHN renal it was 84.5%; in the assay on CAKI-1 renal it was 73.7%; with A498 renal it was 89.3%; with CCRF-CEM leukemia, 95.5%.

These data come from PubChem BioAssay (NCI).
